Values joined by “and” are separate entries in the source; they are usually repeats but may differ in a detail not shown here. Equal values may be shown once. Where a name gives a salt, the structure may show the parent alone. ± gives the standard deviation of the averaged measurements. The full ranking holds about 2,600 compounds; the median of “MBP+ mature oligodendrocyte number relative to DMSO vehicle control” is about -0.34, and the highest 2% start at about 13. Shown is part of a subset that was picked to be rich in the highest values.

The assay has as its system jimpy (Plp1 jimpy) mouse iPSC-derived oligodendrocyte progenitor cells. Briefly: MBP+ mature oligodendrocyte number relative to DMSO vehicle control (SDs above negative control mean); higher = more surviving jimpy oligodendrocytes (rescue). To be noted: 10 µM; 3 days. On the procedure: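 Primary phenotypic screen of >3,000 bioactive compounds (Selleck L1700 and Sigma LO1280 libraries) at a single dose of 10 µM. Compounds were added to jimpy (Plp1 mutant) mouse iPSC-derived OPCs at the start of thyroid hormone-induced oligodendrocyte differentiation, one well per compound in 384-well plates. After 3 days cells were stained for MBP, Sox10 and DAPI and imaged with an Operetta system. MBP+ oligodendrocyte number and total cell number were expressed as the number of SDs above the mean of the DMSO negative control on the same plate (n=16 control wells per plate). Hits were defined as >=4 SD for oligodendrocytes and >=2 SD for total cells.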
`O=C1Cc2cc(CCN3CCN(c4nsc5ccccc45)CC3)c(Cl)cc2N1` [Ziprasidone HCl]: the “MBP+ mature oligodendrocyte number” value came to 21.9.
The same measure for `O=C1Cc2cc(CCN3CCN(c4nsc5ccccc45)CC3)c(Cl)cc2N1` [Ziprasidone hydrochloride monohydrate]: 11.7; for `O=C1CCc2ccc(OCCCCN3CCN(c4cccc(Cl)c4Cl)CC3)cc2N1` [Aripiprazole]: 5.11; for `COc1ccc(-c2oc3c(CC=C(C)C)c(O)cc(O)c3c(=O)c2O)cc1` [Icaritin]: -3.18.
The same measure for `COc1cc(N2CCC(N3CCN(C)CC3)CC2)ccc1Nc1ncc(Cl)c(Nc2ccccc2S(=O)(=O)C(C)C)n1`: < -6.7.
The same measure for `Cn1cnc2c(NCc3ccccc3)nc(NCCO)nc21` [Olomoucine]: 1.83; for `CC(C)NCC(O)c1ccc(O)c(O)c1` (racemic) [(±)-Isoproterenol hydrochloride]: 0.225; for `Nc1cc2c(ncn2CCOCP(=O)(O)O)c(=O)[nH]1` [PMEG hydrate]: -1.5.
As for `O.O=[Si]=O.O=[Si]=O.O=[Si]=O.O=[Si]=O.[O]=[Mg].[O]=[Mg].[O]=[Mg]`, the “MBP+ mature oligodendrocyte number” value is -1.01.
Take `NC(N)=N/N=C/c1ccccc1Cl` [Sephin-1]: the “MBP+ mature oligodendrocyte number” value is 1.29.
The same measure for `CCC(C)(C)c1ccc(CC(C)CN2C[C@@H](C)O[C@@H](C)C2)cc1` (some centres not stated) [Amorolfine HCl]: 28.8; for `Fc1ccc2[nH]c(CN3CCN(c4ccccn4)CC3)cc2c1`: -1.89.
To `O=C(O)CCCCC1CCSS1` (racemic) [(±)-alpha-Lipoic Acid] belongs -1.6.
For the compound `O=C(O)Cc1cccc(OCCCN(Cc2cccc(C(F)(F)F)c2Cl)CC(c2ccccc2)c2ccccc2)c1`, the “MBP+ mature oligodendrocyte number” value came to 24.5.
The same measure for `CN(CCCOc1ccc(Cc2ccccc2)cc1)CCC(=O)O`: 0.896.
Turning to `CC1(C)CCC2=C(O1)c1ccccc1C(=O)C2=O` [Beta-Lapachone], the “MBP+ mature oligodendrocyte number” value is -6.18.
The same measure for `CC1(C)CCC2=C(O1)c1ccccc1C(=O)C2=O` [beta-Lapachone]: < -3.97; for `CC(C)(C)C(=O)C(Oc1ccc(Cl)cc1)n1ccnc1` (configuration not stated) [Climbazole]: 38.6.
In the case of `CCOC(=O)C(C)(C)Oc1ccc(Cl)cc1` [Clofibrate], the “MBP+ mature oligodendrocyte number” value came out at 0.667.
To `CC(C)(Oc1ccc(Cl)cc1)C(=O)O` [Clofibric Acid] belongs 2.94; to `C[C@H](CCC(=O)NCCS(=O)(=O)O)[C@H]1CC[C@H]2[C@@H]3[C@H](O)C[C@@H]4C[C@H](O)CC[C@]4(C)[C@H]3C[C@H](O)[C@]12C` [Sodium Taurocholate hydrate], -0.433; to `CCN(c1cc(-c2ccc(CN3CCOCC3)cc2)cc(C(=O)NCc2c(C)cc(C)[nH]c2=O)c1C)C1CCOCC1`, 8.01.
As to `CCCc1cc(C)[nH]c(=O)c1CNC(=O)c1cc(-c2ccc(N3CCN(C(C)C)CC3)nc2)cc2c1cnn2C(C)C`, the “MBP+ mature oligodendrocyte number” value is < -6.35.
With `Cc1cc(C)c(CNC(=O)c2cc(-c3ccc(CN4CCOCC4)cc3)cc3c2cnn3C2CCCC2)c(=O)[nH]1`, the “MBP+ mature oligodendrocyte number” value stood at 30.2.
Consider `CCc1cc2c(cc1N1CCC(N3CCOCC3)CC1)C(C)(C)c1[nH]c3cc(C#N)ccc3c1C2=O`, for which the “MBP+ mature oligodendrocyte number” value is -2.2.
The same measure for `NC(=O)[C@@H](CCC(F)(F)F)N(Cc1ccc(-c2ncon2)cc1F)S(=O)(=O)c1ccc(Cl)cc1`: 4.21.
For the compound `CCn1c(=O)c2c(nc(/C=C/c3ccc(OC)c(OC)c3)n2C)n(CC)c1=O` [Istradefylline], the “MBP+ mature oligodendrocyte number” value is -4.18.
Consider `Cn1cc(C2=C(c3ccc(Cl)cc3Cl)C(=O)NC2=O)c2ccccc21`, for which the “MBP+ mature oligodendrocyte number” value was 22.4 and 12.6.
Consider `Cn1cc(/C=C2\C(=O)Nc3cccnc32)c2ccccc21`, for which the “MBP+ mature oligodendrocyte number” value was -3.63.
To `Cn1cc(C2=C(c3cn(CCCSC(=N)N)c4ccccc34)C(=O)NC2=O)c2ccccc21` [Ro 31-8220 Mesylate] belongs -5.25.
As to `Cc1[nH]c2ccccc2c1CCNCc1ccc(/C=C/C(=O)NO)cc1` [Panobinostat (LBH589)], the “MBP+ mature oligodendrocyte number” value was < -6.7.
`CN(CC[C@@H](Oc1ccc(C(F)(F)F)cc1)c1ccccc1)CC(=O)[O-].[Li+]`: the “MBP+ mature oligodendrocyte number” value was determined as 0.588.
The same measure for `Clc1ccc(C(Cn2ccnc2)OCc2c(Cl)cccc2Cl)c(Cl)c1` (configuration not stated) [Isoconazole nitrate]: 22.9; for `Clc1ccc(COC(Cn2ccnc2)c2ccc(Cl)cc2Cl)c(Cl)c1` (configuration not stated) [Miconazole]: -1.9; for `Clc1ccc(COC(Cn2ccnc2)c2ccc(Cl)cc2Cl)cc1` (configuration not stated) [Econazole nitrate]: 5.37.
Turning to `Clc1ccc(COC(Cn2ccnc2)c2ccc(Cl)cc2Cl)c(Cl)c1` (configuration not stated) [Miconazole Nitrate], the “MBP+ mature oligodendrocyte number” value was -3.62.
To `COc1ccc(C2(CNC(=O)c3ccc(NC(=O)c4ccco4)cc3)CCOCC2)cc1` belongs -2.6; to `CC(Cc1ccc(O)c(O)c1)(NN)C(=O)O` (stereo not drawn) [S-(-)-Carbidopa], -1.01.
To `Cc1nccn1CC1CCc2c(c3ccccc3n2C)C1=O` (configuration not stated) [Ondansetron HCl] belongs 12.8; to `Nc1cc(Cl)c(NC2=NCCN2)c(Cl)c1` [p-Aminoclonidine hydrochloride], -0.786.
In the case of `CNC(=O)CN(CCN(CCN(CC(=O)[O-])CC(=O)NC)CC(=O)[O-])CC(=O)[O-].[Gd+3]` [Gadodiamide], the “MBP+ mature oligodendrocyte number” value was < -5.15.
For the compound `C#C[C@]1(O)CC[C@H]2[C@@H]3CCC4=CC(=O)CC[C@@H]4[C@H]3CC[C@@]21C` [Norethindrone], the “MBP+ mature oligodendrocyte number” value was 6.57.
Take `C#C[C@]1(O)CC[C@H]2[C@@H]3CCc4cc(OC)ccc4[C@H]3CC[C@@]21C` [Mestranol]: the “MBP+ mature oligodendrocyte number” value is 12.8.
The same measure for `C#C[C@]1(O)CC[C@H]2[C@@H]3CCc4cc(O)ccc4[C@H]3CC[C@@]21C` [Ethinyl Estradiol]: 0.433; for `O=C(Nc1ccc2c(c1)CCN(Cc1ncn[nH]1)C2)c1ccccc1-c1ccc(C(F)(F)F)cc1`: 2.
As to `c1ccc2c(c1)CCC[C@H]2Nc1nc2ccccc2[nH]1` [NS8593 hydrochloride], the “MBP+ mature oligodendrocyte number” value was -0.125.
Take `NC(=O)NO` [Hydroxyurea]: the “MBP+ mature oligodendrocyte number” value worked out at 0.603 ± 0.14.
To `CO[C@H]1C[C@@H]2CC[C@@H](C)[C@@](O)(O2)C(=O)C(=O)N2CCCC[C@H]2C(=O)O[C@H]([C@H](C)C[C@@H]2CC[C@@H](O)[C@H](OC)C2)CC(=O)[C@H](C)/C=C(\C)[C@@H](O)[C@@H](OC)C(=O)[C@H](C)C[C@H](C)/C=C/C=C/C=C/1C` [Rapamycin (Sirolimus)] belongs -5.74; to `Cc1cc(NC(=O)Nc2ccc(N(C)C)cc2)c2cc(F)cc(F)c2n1`, 29.4.
Take `Cc1ccc(F)c(NC(=O)Nc2ccc(-c3cccc4[nH]nc(N)c34)cc2)c1` [Linifanib (ABT-869)]: the “MBP+ mature oligodendrocyte number” value was -5.74.
On to `COc1ccc(Cl)cc1NC(=O)Nc1cc(C)nc2ccccc12`, for which the “MBP+ mature oligodendrocyte number” value was -4.52.
As for `CN1c2ccccc2C(=O)N2CCc3c([nH]c4ccccc34)C21` (stereo in doubt) [Evodiamine], the “MBP+ mature oligodendrocyte number” value was -2.4.
The same measure for `Cc1ccc(NCCCc2ccccc2)c(N)c1`: < -6.35; for `CC(C)S(=O)(=O)N[C@H]1CCOC[C@@H]1c1ccc(-c2ccc(C#N)s2)cc1`: -3.15; for `CO[C@@H](C(=O)N1Cc2[nH]nc(NC(=O)c3ccc(N4CCN(C)CC4)cc3)c2C1)c1ccccc1`: -6.61.
As for `CC(=O)[C@H]1CC[C@H]2[C@@H]3CCC4=CC(=O)CC[C@]4(C)[C@H]3CC[C@]12C` [Progesterone], the “MBP+ mature oligodendrocyte number” value came to 15.4 ± 7.2.
To `CC(=O)[C@H]1CC[C@H]2[C@@H]3C=CC4=CC(=O)CC[C@@]4(C)[C@@H]3CC[C@]12C` [Dydrogesterone] belongs 0.153; to `C[C@]12C[C@H](O)[C@H]3[C@@H](CCC4=CC(=O)CC[C@@]43C)[C@@H]1CC[C@@H]2C(=O)CO` [Corticosterone], 1.49.
To `O=C1NC(=O)c2c1c(-c1ccccc1)cc1[nH]c3ccc(O)cc3c21` belongs < -3.97; to `CNC(=O)c1ccc(N2C(=S)N(c3ccc(C#N)c(C(F)(F)F)c3)C(=O)C2(C)C)cc1F` [Enzalutamide (MDV3100)], 16.6.
To `CC1(C)NC(=O)N(c2ccc([N+](=O)[O-])c(C(F)(F)F)c2)C1=O` [Nilutamide] belongs -0.755.
Regarding `CNC(=O)c1ccc(N2C(=S)N(c3cnc(C#N)c(C(F)(F)F)c3)C(=O)C23CCC3)cc1F`, the “MBP+ mature oligodendrocyte number” value was 5.74.
Consider `N=C(N)SCCc1c[nH]cn1` [Imetit dihydrobromide], for which the “MBP+ mature oligodendrocyte number” value was -0.363.
On to `Cc1cc(-c2ncc(CC(=O)Nc3ccc(-c4cnccn4)cn3)cc2C)ccn1`, for which the “MBP+ mature oligodendrocyte number” value was found to be 13.8.
To `Cc1cc(-c2ccc(CC(=O)Nc3ccc(-c4cccnc4)cc3)cc2)ccn1` belongs 23.2; to `Cc1ccc(NC(=O)c2ccc(CN3CCN(C)CC3)cc2)cc1Nc1nccc(-c2cccnc2)n1` [Imatinib Mesylate (STI571)], -5.56.
In the case of `O=C(Nc1cccnc1)c1cc(-c2ccnc(F)c2)ccc1OCc1ccccc1`, the “MBP+ mature oligodendrocyte number” value is -0.282.
As to `Cc1ccc(NC(=O)c2ccc(CN3CCN(C)CC3)cc2)cc1Nc1nccc(-c2cccnc2)n1` [Imatinib (STI571)], the “MBP+ mature oligodendrocyte number” value is -4.36.
`COC[C@H](NC(=O)c1cnc(C)s1)C(=O)N[C@@H](COC)C(=O)N[C@@H](Cc1ccccc1)C(=O)[C@@]1(C)CO1` [Oprozomib (ONX 0912)]: the “MBP+ mature oligodendrocyte number” value was -5.76.
To `COc1cc2c(cc1O)[C@@H](Cc1ccc(O)c(Oc3ccc(C[C@@H]4c5cc(OC)c(OC)cc5CCN4C)cc3)c1)N(C)CC2` [Daurisoline] belongs < -3.85.
Turning to `Nc1nc2c(ncn2[C@@H]2O[C@H](CO)[C@@H](O)[C@@H]2O)c(=O)[nH]1` [Ara-G hydrate], the “MBP+ mature oligodendrocyte number” value was -0.925.
The same measure for `Nc1ncnc2c1ncn2C1CCCC1` [9-cyclopentyladenine]: -1.18; for `COc1cc2c(cc1-c1c(C)noc1C)ncc1[nH]c(=O)n([C@H](C)c3ccccn3)c12`: < -6.01; for `Nc1nccc2c1ncn2[C@@H]1O[C@H](CO)[C@@H](O)[C@H]1O` [3-deazaadenosine]: -1.07.
To `O=C(CCCN1CCC(O)(c2ccc(Cl)cc2)CC1)c1ccc(F)cc1` [Haloperidol] belongs 2.36 ± 1.1; to `OC(CN1CCC(Cc2ccc(F)cc2)CC1)c1ccc(Cl)cc1` (configuration not stated) [Eliprodil], 13.4.
In the case of `O=C1[C@H](CC[C@H](O)c2ccc(F)cc2)[C@@H](c2ccc(O)cc2)N1c1ccc(F)cc1` [Ezetimibe], the “MBP+ mature oligodendrocyte number” value is 2.95.
